Results: the supplement of paper PMC8728848
About 410 targets per protein were measured; listed, in parts, are those with the strongest signals and a random draw of the rest.

Experiments:
Assay in all cases: glycan array binding signal (z-score within array); higher = stronger binding
Settings in all cases: glycan notation: IUPAC condensed, linker removed
[1] = molecular target: Fuc(a1-2)Gal(b1-3)GlcNAc(b1-3)Gal(b1-4)Glc
Outline: (§1)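 The binding signal is a Z-score computed within each array. Data were drawn from 3228 arrays in the Consortium for Functional Glycomics database, restricted to those with a known protein sequence. Scores were averaged over arrays of the same protein sequence at different concentrations or buffers, and over linkers, and negative values can be taken as non-binding.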

[2] = molecular target: Fuc(a1-2)Gal(b1-3)[Fuc(a1-4)]GlcNAc(b1-3)[Gal(b1-4)GlcNAc(b1-6)]Gal(b1-4)Glc
Outline: as §1

[3] = molecular target: Fuc(a1-2)Gal(b1-4)GlcNAc(b1-3)Gal(b1-4)GlcNAc(b1-3)Gal(b1-4)GlcNAc
Outline: as §1

[4] = molecular target: Fuc(a1-2)[Gal(a1-3)]Gal(b1-3)GlcNAc(b1-2)Man(a1-3)[Fuc(a1-2)[Gal(a1-3)]Gal(b1-3)GlcNAc(b1-2)Man(a1-6)]Man(b1-4)GlcNAc(b1-4)GlcNAc
Outline: as §1

[5] = molecular target: Fuc(a1-2)[Gal(a1-3)]Gal(b1-4)GlcNAc(b1-2)Man(a1-3)[Fuc(a1-2)[Gal(a1-3)]Gal(b1-4)GlcNAc(b1-2)Man(a1-6)]Man(b1-4)GlcNAc(b1-4)GlcNAc
Outline: as §1

[6] = molecular target: Fuc(a1-2)[GalNAc(a1-3)]Gal(b1-4)GlcNAc
Outline: as §1

[7] = molecular target: Fuc(a1-2)[GalNAc(a1-3)]Gal(b1-4)GlcNAc(b1-2)Man(a1-3)[Fuc(a1-2)[GalNAc(a1-3)]Gal(b1-4)GlcNAc(b1-2)Man(a1-6)]Man(b1-4)GlcNAc(b1-4)GlcNAc
Outline: as §1

[8] = molecular target: Fuc(a1-2)[GalNAc(a1-3)]Gal(b1-4)GlcNAc(b1-3)Gal(b1-4)GlcNAc(b1-3)Gal(b1-4)GlcNAc
Outline: as §1

[9] = molecular target: Fuc(a1-2)[GalNAc(b1-3)]Gal
Outline: as §1

[10] = molecular target: Fuc(a1-3)[Gal(b1-4)]GlcNAc6S
Outline: as §1

[11] = molecular target: Gal(a1-3)Gal(b1-4)GlcNAc(b1-3)GalNAc
Outline: as §1

[12] = molecular target: Gal(a1-3)[Gal(a1-4)]Gal(b1-4)GlcNAc
Outline: as §1

[13] = molecular target: Gal(a1-4)Gal(b1-3)GlcNAc(b1-2)Man(a1-3)[Gal(a1-4)Gal(b1-3)GlcNAc(b1-2)Man(a1-6)]Man(b1-4)GlcNAc(b1-4)GlcNAc
Outline: as §1

[14] = molecular target: Gal(b1-3)Gal(b1-4)GlcNAc(b1-2)Man(a1-3)[Gal(b1-3)Gal(b1-4)GlcNAc(b1-2)Man(a1-6)]Man(b1-4)GlcNAc(b1-4)GlcNAc
Outline: as §1

[15] = molecular target: Gal(b1-3)GalNAc(a1-3)[Fuc(a1-2)]Gal(b1-4)GlcNAc
Outline: as §1

[16] = molecular target: Gal(b1-3)[Neu5Ac(b2-6)]GalNAc
Outline: as §1

[17] = molecular target: Gal(b1-4)GlcNAc(b1-2)[Gal(b1-4)GlcNAc(b1-4)]Man(a1-3)[Gal(b1-4)GlcNAc(b1-2)[Gal(b1-4)GlcNAc(b1-6)]Man(a1-6)]Man(b1-4)GlcNAc(b1-4)GlcNAc
Outline: as §1

[18] = molecular target: Gal(b1-4)GlcNAc(b1-3)Gal(b1-3)GlcNAc
Outline: as §1

[19] = molecular target: Gal(b1-4)GlcNAc(b1-3)Gal(b1-4)GlcNAc(b1-3)Gal(b1-4)GlcNAc
Outline: as §1

[20] = molecular target: Gal(b1-4)GlcNAc(b1-3)[GlcNAc(b1-6)]Gal(b1-4)GlcNAc
Outline: as §1

[21] = molecular target: Gal3S(b1-4)[Fuc(a1-3)]Glc
Outline: as §1

[22] = molecular target: Gal6S(b1-4)Glc
Outline: as §1

[23] = molecular target: GalNAc(b1-3)Gal(a1-6)Gal(b1-4)Glc
Outline: as §1

[24] = molecular target: GlcNAc(a1-6)Gal(b1-4)GlcNAc
Outline: as §1

[25] = molecular target: GlcNAc(b1-4)GlcNAc(b1-4)GlcNAc(b1-4)GlcNAc(b1-4)GlcNAc
Outline: as §1

[26] = molecular target: GlcNAc(b1-6)Gal(b1-4)GlcNAc
Outline: as §1

[27] = molecular target: GlcNAc(b1-6)GalNAc
Outline: as §1

[28] = molecular target: Kdn(a2-3)Gal(b1-4)Glc
Outline: as §1

[29] = molecular target: Kdn(a2-3)Gal(b1-4)GlcNAc
Outline: as §1

[30] = molecular target: Man(a1-2)Man(a1-6)[Man(a1-3)]Man(a1-6)[Man(a1-2)Man(a1-2)Man(a1-3)]Man
Outline: as §1

[31] = molecular target: Neu5Ac(a2-3)Gal(b1-3)GlcNAc(b1-3)GalNAc
Outline: as §1

[32] = molecular target: Neu5Ac(a2-3)Gal(b1-4)GlcNAc(b1-3)Gal(b1-4)GlcNAc(b1-3)Gal(b1-4)GlcNAc
Outline: as §1

[33] = molecular target: Neu5Ac(a2-3)Gal(b1-4)[Fuc(a1-3)]GlcNAc
Outline: as §1

[34] = molecular target: Neu5Ac(a2-3)Gal6S(b1-4)GlcNAc
Outline: as §1

[35] = molecular target: Neu5Ac(a2-6)Gal(b1-4)GlcNAc(b1-2)Man(a1-6)[Gal(b1-4)GlcNAc(b1-2)Man(a1-3)]Man(b1-4)GlcNAc(b1-4)GlcNAc
Outline: as §1

[36] = molecular target: Neu5Ac(a2-6)Gal(b1-4)GlcNAc(b1-3)Gal(b1-4)[Fuc(a1-3)]GlcNAc(b1-3)Gal(b1-4)[Fuc(a1-3)]GlcNAc
Outline: as §1

[37] = molecular target: Neu5Gc(a2-6)GalNAc
Outline: as §1

B1: Gal 3 (Homo sapiens), P17931 (protein)
chain: MADNFSLHDALSGSGNPNPQGWPGAWGNQPAGAGGYPGASYPGAYPGQAPPGAYPGQAPPGAYHGAPGAYPGAPAPGVYPGPPSGPGAYPSSGQPSAPGAYPATGPYGAPAGPLIVPYNLPLPGGVVPRMLITILGTVKPNANILDFQRGNDVAFHFNPRFNENNRRVIVCNTKLDNNWGREERQSVFPFESGKPFKIQVLVEPDHFKVAVNDAHLLQYNHRVKKLNEISKLGISGDIDLTSASYTMI
B1 was tested, and the “glycan array binding signal (z-score)” value [1] was 1.9, the “glycan array binding signal (z-score)” value [2] was -0.331 and the “glycan array binding signal (z-score)” value [3] was 3.62. The “glycan array binding signal (z-score)” value [4] was 3.84, the “glycan array binding signal (z-score)” value [5] was 5.09 and the “glycan array binding signal (z-score)” value [6] was 2.16. The “glycan array binding signal (z-score)” value [7] was 4.33, the “glycan array binding signal (z-score)” value [8] was 4.1 and the “glycan array binding signal (z-score)” value [9] was -0.382. For the same binder, the “glycan array binding signal (z-score)” value [10] was -0.391, the “glycan array binding signal (z-score)” value [11] was 0.949 and the “glycan array binding signal (z-score)” value [12] was -0.388. The “glycan array binding signal (z-score)” value [13] was -0.389, the “glycan array binding signal (z-score)” value [14] was 4.28 and the “glycan array binding signal (z-score)” value [15] was 2.57. The “glycan array binding signal (z-score)” value [16] was -0.386, the “glycan array binding signal (z-score)” value [17] was 2.3 and the “glycan array binding signal (z-score)” value [18] was 2.35. The “glycan array binding signal (z-score)” value [19] was 4.37, the “glycan array binding signal (z-score)” value [20] was -0.307 and the “glycan array binding signal (z-score)” value [21] was -0.39. The “glycan array binding signal (z-score)” value [22] was -0.376, the “glycan array binding signal (z-score)” value [23] was -0.388 and the “glycan array binding signal (z-score)” value [24] was -0.392. The “glycan array binding signal (z-score)” value [25] was -0.379, the “glycan array binding signal (z-score)” value [26] was -0.389 and the “glycan array binding signal (z-score)” value [27] was -0.391. For the same binder, the “glycan array binding signal (z-score)” value [28] was -0.391, the “glycan array binding signal (z-score)” value [29] was -0.386 and the “glycan array binding signal (z-score)” value [30] was -0.379. The “glycan array binding signal (z-score)” value [31] was -0.375, the “glycan array binding signal (z-score)” value [32] was 3.82 and the “glycan array binding signal (z-score)” value [33] was -0.39. For the same binder, the “glycan array binding signal (z-score)” value [34] was -0.387, the “glycan array binding signal (z-score)” value [35] was -0.391 and the “glycan array binding signal (z-score)” value [36] was -0.386. For the same binder, the “glycan array binding signal (z-score)” value [37] was -0.392.
